Source: the supplement of paper PMC6555819

How the values were obtained:
Assay in all cases: PBM binding z-score (relative to random genomic background probes); higher = stronger binding; sequences stand for … in GC…GCGATTGACAGCGTAGAATGAAGG
[1] = test system: FXR:RXRa (NR concentration 270 nM, RXRa partner concentration 90 nM)
Summary of the method: (§1)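 Ligand-free nuclear receptor dimers were applied to custom Agilent 4×180K protein-binding microarrays whose double-stranded probes carried direct-repeat seeds, single-nucleotide variants, half-site ablations and random human genomic background sequences in 34-nt variable regions. Incubation lasted 1 h. Binding z-scores were computed against the random background probes from regression-normalized fluorescence.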

[2] = test system: LXRa:RXRa (NR concentration 270 nM, RXRa partner concentration 90 nM)
Summary of the method: as §1

[3] = test system: LXRa homodimer (NR concentration 270 nM)
Summary of the method: as §1

[4] = test system: LXRb:RXRa (NR concentration 270 nM, RXRa partner concentration 90 nM)
Summary of the method: as §1

[5] = test system: LXRb homodimer (NR concentration 270 nM)
Summary of the method: as §1

[6] = test system: PPARa:RXRa (NR concentration 270 nM, RXRa partner concentration 90 nM)
Summary of the method: as §1

[7] = test system: PPARg:RXRa (NR concentration 180 nM, RXRa partner concentration 90 nM)
Summary of the method: as §1

[8] = test system: PPARg:RXRa 270nM:90nM, anti-RXR (NR concentration 270 nM, RXRa partner concentration 90 nM)
Summary of the method: as §1

[9] = test system: PPARg:RXRa 30nM:10nM, anti-RXR (NR concentration 30 nM, RXRa partner concentration 10 nM)
Summary of the method: as §1

[10] = test system: PPARg:RXRa 90nM:30nM, anti-RXR (NR concentration 90 nM, RXRa partner concentration 30 nM)
Summary of the method: as §1

[11] = test system: PPARg:RXRa DBDmut IVT, anti-RXR (DBD mutation: RXRa K156A/R161A, NR concentration 270 nM, RXRa partner concentration 90 nM)
Summary of the method: as §1

[12] = test system: PPARg:RXRa IVT, anti-PPARg (NR concentration 270 nM, RXRa partner concentration 90 nM)
Summary of the method: as §1

[13] = test system: PPARg DBDmut:RXRa IVT, anti-PPARg (DBD mutation: PPARg1 K132A/R137A, NR concentration 270 nM, RXRa partner concentration 90 nM)
Summary of the method: as §1

[14] = test system: PPARg DBDmut IVT, anti-PPARg (DBD mutation: PPARg1 K132A/R137A, NR concentration 270 nM)
Summary of the method: as §1

[15] = test system: PPARg homodimer (NR concentration 180 nM)
Summary of the method: as §1

[16] = test system: PXR:RXRa (NR concentration 270 nM, RXRa partner concentration 90 nM)
Summary of the method: as §1

[17] = test system: PXR homodimer (NR concentration 270 nM)
Summary of the method: as §1

[18] = test system: RARa:RXR (NR concentration 270 nM, RXRa partner concentration 90 nM)
Summary of the method: as §1

[19] = test system: RARa homodimer (NR concentration 270 nM)
Summary of the method: as §1

[20] = test system: RARb:RXRa (NR concentration 270 nM, RXRa partner concentration 90 nM)
Summary of the method: as §1

Sequence	PBM binding z-score [1]	PBM binding z-score [2]	PBM binding z-score [3]	PBM binding z-score [4]	PBM binding z-score [5]	PBM binding z-score [6]	PBM binding z-score [7]	PBM binding z-score [8]	PBM binding z-score [9]	PBM binding z-score [10]	PBM binding z-score [11]	PBM binding z-score [12]	PBM binding z-score [13]	PBM binding z-score [14]	PBM binding z-score [15]	PBM binding z-score [16]	PBM binding z-score [17]	PBM binding z-score [18]	PBM binding z-score [19]	PBM binding z-score [20]
ACTAGCAGGCCAAGTTTGGGTCACTCACACAAAG	0.272	0.288	-0.0849	0.693	-0.282	1.41	0.507	0.233	-0.397	-0.0603	0.874	1.38	-1.02	0.437	0.553	0.973	0.229	1.62	-0.272	2.06
CCTATTAGATGACCATAAGGGCAACCGAAGCTCG	0.824	0.35	0.303	0.273	0.565	0.419	0.753	0.324	0.147	0.0156	-0.108	0.24	0.781	-0.21	1.46	0.624	0.912	0.938	2.1	1.4
CCTACTGGGCCATAAGGTCATTGATATCAACGTT	3.03	3.09	1.89	3.17	0.0476	4.14	4.49	4.98	3.38	4.64	4.4	5.28	0.506	0.0496	2.03	3.98	1.97	4.25	1.27	3.43
CCAGACAGCTGAAAGGTAACTCAGTCTGGTACGC	-0.259	-0.27	-0.368	-0.00199	-0.748	0.193	0.377	-0.223	-0.581	-0.401	-0.0276	-0.495	-0.361	-0.671	-0.141	-0.177	-0.344	0.0105	-0.368	0.0484
TCATTTAGGTAAATGCTAGGTGAAAGTCCGATCT	0.568	0.673	0.0938	0.395	0.604	1.41	0.312	1.97	3.57	2.65	3.13	2.44	1.71	1.17	0.343	0.445	-0.0267	0.799	0.628	0.562
CCAGACAGGTGAAAAGGTAACTCAGCCTCGATTA	0.33	0.666	-0.0851	0.744	-0.438	2.09	1.27	2.24	0.682	1.77	1.6	1.25	-0.262	-0.729	1.18	0.509	0.481	1.45	1.21	1.43
GTACCAAGGTGAATAGGGCGTTGATGAGTAGGCG	0.407	0.248	-0.214	-0.0331	-0.614	1.22	1.02	0.756	-0.0867	0.088	1.79	2.39	0.11	-0.0449	0.629	-0.0283	0.127	0.434	0.194	1.5
TGAATGAGGTGATAAGATCAGGGAACGTTGCAAA	0.365	-0.0507	-0.391	-0.155	-0.466	1.08	0.727	1.24	0.758	0.92	1.64	2.01	0.612	0.281	-0.472	-0.0646	-0.0145	0.43	-0.23	0.351
ACAGACAGGTCAGTGAAGGTAACTCAGCTGGACG	2.55	1.83	-0.374	1.07	-0.266	2.47	1.18	1.05	-0.166	0.444	0.901	1.22	-0.0695	-0.218	0.397	1.57	-0.149	1.78	0.123	3.51
CCTTACGGGTCACGAGGTTATGGCACGACGAGCG	6.57	4.39	0.195	3.8	0.148	5.94	7.08	6.31	3.46	5.31	3.69	5.37	1.26	0.892	2.01	4.16	0.0957	5.67	0.689	4.51
TCAAGTTGGTCACGGAGGTCACACACGACGGGTA	3.09	3.76	2.38	3.17	0.603	4.18	3.94	3.95	3.52	3.47	2.45	3.99	1.48	0.93	2.72	4.35	1.65	4.61	1.86	3.98
CCTGCTAGGTCATGGTCAGATAATCTACAGTATG	3.8	2.5	0.343	1.93	0.146	3.64	2.85	2.71	0.675	1.95	4.17	3.84	0.574	0.147	1.88	1.35	-0.264	2.59	0.0727	3.92
AGAATGAGGTTACCAAAGATCAGAGAAACGCTTG	2.03	6.18	0.173	3.6	-0.0648	3.32	2.75	2.19	0.774	1.78	3.76	3.32	1.01	0.709	0.304	1.28	0.161	2.02	0.489	2.09
CAGCCTAGGTCAGGGCCAGCATAGGAGGAACGTT	1.52	0.758	-0.392	0.314	-1.18	1.98	0.816	1.02	-0.543	0.19	1.28	1.44	-0.858	-1.51	0.398	0.0493	-0.664	0.806	-0.366	3.37
CCTGCTAGGTCATGGTCAGTTAATCTACAGTATG	3.84	2.66	0.0744	1.97	-0.163	3.48	2.31	2.88	0.868	2.13	4.72	3.92	0.767	0.558	1.63	2.31	-0.286	2.62	0.426	3.96
